# Publication PMC4336329 (PLoS ONE, 2015)
# Screen size: about 310,000 compounds; about 14,000 (4.5%) showed an effect of 50% or more. Effects have a minus sign here. What follows is part of a selection rich in strong results, with near analogues and random picks from the rest.
# Target: human ether-à-go-go-related gene (hERG) potassium channel (human, UniProt Q12809)
# Assay: primary screen, population patch clamp on CHO cells stably expressing hERG; higher = less effect of the substance
# 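Further: peak tail current of the secondary pulse compared with the same well before compound.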
# Sequence of human ether-à-go-go-related gene (hERG) potassium channel (Q12809 whole entry, looked up): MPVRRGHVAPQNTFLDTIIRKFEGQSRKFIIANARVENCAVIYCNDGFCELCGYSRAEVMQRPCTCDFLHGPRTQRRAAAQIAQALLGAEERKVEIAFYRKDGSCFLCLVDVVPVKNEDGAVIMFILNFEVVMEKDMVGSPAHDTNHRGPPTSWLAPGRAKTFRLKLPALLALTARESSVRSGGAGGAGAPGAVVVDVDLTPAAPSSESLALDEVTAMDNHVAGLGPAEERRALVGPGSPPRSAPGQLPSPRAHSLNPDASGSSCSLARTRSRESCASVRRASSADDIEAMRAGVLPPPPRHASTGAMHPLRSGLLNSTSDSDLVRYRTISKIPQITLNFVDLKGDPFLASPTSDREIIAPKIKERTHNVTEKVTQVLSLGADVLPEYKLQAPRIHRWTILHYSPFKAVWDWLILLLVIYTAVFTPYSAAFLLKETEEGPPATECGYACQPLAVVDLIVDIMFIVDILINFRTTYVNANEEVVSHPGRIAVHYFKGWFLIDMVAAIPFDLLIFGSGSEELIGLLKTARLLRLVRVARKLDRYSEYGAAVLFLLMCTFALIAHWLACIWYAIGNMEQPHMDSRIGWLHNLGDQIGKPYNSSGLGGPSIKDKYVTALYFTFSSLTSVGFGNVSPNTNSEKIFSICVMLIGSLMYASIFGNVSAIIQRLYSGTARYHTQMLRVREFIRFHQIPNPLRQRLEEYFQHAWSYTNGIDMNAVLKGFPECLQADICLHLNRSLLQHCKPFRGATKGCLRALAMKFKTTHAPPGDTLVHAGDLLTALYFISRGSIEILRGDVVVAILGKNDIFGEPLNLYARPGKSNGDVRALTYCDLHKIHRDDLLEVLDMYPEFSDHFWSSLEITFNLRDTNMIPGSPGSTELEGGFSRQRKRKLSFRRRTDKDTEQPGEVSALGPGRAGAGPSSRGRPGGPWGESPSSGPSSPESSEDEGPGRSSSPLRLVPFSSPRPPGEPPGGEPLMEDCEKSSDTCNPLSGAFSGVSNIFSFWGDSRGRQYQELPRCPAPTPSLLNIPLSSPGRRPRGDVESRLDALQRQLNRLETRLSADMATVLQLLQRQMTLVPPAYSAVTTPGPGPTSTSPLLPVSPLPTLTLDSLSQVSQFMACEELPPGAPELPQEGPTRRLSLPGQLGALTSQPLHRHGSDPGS
row,SMILES,"hERG current change (%, negative = inhibition) at 10uM"
1,N#CC1(c2nc3ccccc3[nH]2)CC1c1ccc2c(c1)OCO2 (stereo not drawn),0.101%
2,OC(COc1ccccc1)CN1CCN(C(c2ccccc2)c2ccccc2)CC1 (stereo not drawn),-69.6%
3,O=S(=O)(N/N=C\c1cn(-c2ccccc2)nc1-c1ccccc1)c1ccccc1,5.42%
4,Cc1ccc(C(=O)NCc2ccco2)cc1S(=O)(=O)N1CCCCC1,-18.6%
5,CCN(CC(=O)NCc1ccc(Cl)cc1)C(=O)CCOc1ccccc1C,-71%
6,O=C(Nc1ccccn1)C1(c2cccs2)CCOCC1,8.48%
7,CCN(CC)CCn1c(NCc2ccco2)nc2ccccc21.Cl,-73%
8,COc1ccc(NC(=O)C2C(=O)N(C)C3(C)CC2c2ccccc2O3)cc1 (stereo not drawn),-13.5%
9,Cc1nn(C)c(C)c1S(=O)(=O)N1CCCC(C(=O)N2CCN(c3ccccc3)CC2)C1 (stereo not drawn),-27.6%
10,COCCNC(=S)N1CCN(C(c2ccccc2)c2ccccc2)CC1,-10.1%
11,COCCNC(=S)N/N=C(\C)c1ccc(C)c([N+](=O)[O-])c1,-26.6%
12,CN(CC1CCOCC1)C(=O)CC1C(=O)NCCN1Cc1ccc(Cl)c(F)c1 (stereo not drawn),10.4%
13,CCC(=O)Oc1ccc(C/C(=N\O)c2ccc(O)cc2O)o1,-8.07%
14,Cc1ccc(-c2c(C)n([O-])c3c([n+]2=O)CCCCC3)o1,-1.3%
15,Cc1nc2sc(-c3ccccc3)nn2c(=O)c1Br,-1.74%
16,CCN1CCN(S(=O)(=O)c2ccc(Cl)c(C(=O)Nc3ccc(C(=O)N(CC)CC)cc3)c2)CC1,0.597%
17,COc1cccc(O)c1CN1CCCC(C(=O)c2ccccc2SC)C1 (stereo not drawn),-44.1%
18,COc1cc(C)c(CN2CCC(Oc3ccc(C(=O)N4CCCC4)cc3)CC2)cc1C,-43.1%
19,CC1CCN(c2c(NCC3CCC(C(=O)NCCc4ccc(Cl)cc4)CC3)c(=O)c2=O)CC1 (stereo not drawn),-3.81%
20,O=C(COC(=O)c1ncc(Cl)c(Cl)c1Cl)NNC(=O)c1ccccc1,-1.26%
21,COc1ccc(NC(=S)N2CCN(Cc3ccccc3)CC2)c(OC)c1,-5.79%
22,COc1cc(NC(=O)CCN2CCN(C/C=C/c3ccccc3)CC2)cc(OC)c1,-69.3%
23,O=C(NCCN1C(=O)S/C(=C/c2ccccc2)C1=O)C1CCCN1C(=O)c1cccs1 (stereo not drawn),-26.9%
24,O=C(CC1C(=O)NCCN1Cc1c(F)cccc1Cl)NCCCn1cccn1 (stereo not drawn),10.8%
25,COC(=O)C1=C(C(=O)OC)[C@@H]2N(C)c3ccc(OC)cc3[C@@]23C[C@@H](C(=O)OC)N(C(=O)c2ccco2)C3=N1,-50.6%
26,O=C1c2oc3ccccc3c(=O)c2C(c2ccccn2)N1Cc1ccccc1 (stereo not drawn),5.53%
27,COc1ccc(CNC(=O)C(C)c2ccc([N+](=O)[O-])cc2)cc1 (stereo not drawn),-21.2%
